Reference: PubChem BioAssay AID588413 (Sanford-Burnham Center for Chemical Genomics, 2011)
Screen size: about 340,000 compounds; about 2,500 (0.74%) were called active. The sample as a whole holds a higher share of actives than the screen did. Values without a mark were called inactive.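 The calls were made as follows: active = inhibition above about 55% (limit read from the data); inactive = the rest.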

Assay: blockers of Gli reporter signaling – luciferase luminescence, Sufu-KO-LIGHT cells, uHTS, primary screen (AID 588413);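 also: 0% = DMSO-treated cells and 100% = wells with medium but no cells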
Details: Sufu-KO-LIGHT fibroblasts, at 5 µM, stronger effect = higher value

Structure (SMILES) | inhibition
Cn1nccc1C(=O)NC1CCCc2c1cnn2-c1ccc(F)cc1F (stereo unspecified) | 73% (active)
CC(C)(C)OC(=O)C[C@@H]1C/C=C\C[C@@H](CC(=O)N[C@H](CO)Cc2ccccc2)C(=O)NC[C@@H](c2ccccc2)OC1=O | -21.7%
COc1ccc(CCNC(=O)C(=O)NCC2CCCN2S(=O)(=O)c2cccs2)cc1OC (stereo unspecified) | 6.8%
CCN(CC)CCNC(=O)c1ccc(NC(=O)c2cc(-c3ccncc3)nc3ccccc23)cc1 | 64.3% (active)
O=C(C[C@H]1C/C=C\C[C@@H](NC(=O)OCC2c3ccccc3-c3ccccc32)C(=O)O[C@@H](c2ccccc2)CNC1=O)N[C@H](CO)Cc1ccccc1 | 60.2% (active)
O=c1c2ccccc2nc2n1C(CSCc1ccccc1)CS2 (stereo unspecified) | 41.5%
C/C(CC(=O)N1CCN(C=O)CC1)=N\NC(=O)c1ccc(Br)cc1 | 3.23%
Cc1ccc(NC(=O)C(C)Sc2nnc(C3CC3)n2C2CC2)cc1S(=O)(=O)N1CCOCC1 (stereo unspecified) | 4.31%
CN(C(=O)c1cccc([N+](=O)[O-])c1)c1ccccc1C(=O)NCc1ccccc1 | 0.49%
CC1CCCN(CC(O)COCc2ccccc2)C1 (stereo unspecified) | 12.2%
Cn1c(=O)[nH]c2c(c(C(=O)O)nn2C)c1=O | -2.41%
CCN(CC)S(=O)(=O)c1ccc(N(C)Cc2ccc(C(F)(F)F)cc2)nc1 | 17.7%
O=C1Nc2ccc(Br)cc2/C1=N/N=C/C1=C(N2CCOCC2)C(=C\c2ccccc2)/CC1 | 20.5%
COc1ccc(OC)c(NC(=O)c2sc3nc(C)cc(C)c3c2N)c1 | -3.47%
COc1ccc(C(=O)N2CCCC(C(=O)c3ccccc3OC)C2)cc1OC (stereo unspecified) | -11.7%
CCCCn1c(SCC(=O)N2CCC(C(=O)OCC)CC2)nc2cc(S(N)(=O)=O)ccc21 | 6.66%
COc1ccc(OC)c(/C=N/NC(=O)c2ccc[n+](CC(=O)c3ccccc3)c2)c1 | 91.4% (active)
Cc1ccc(C(=O)NC(=S)NCCN2CCOCC2)cc1 | -9.17%
Cc1cccc2nc(CSc3nc4[nH]ncc4c(=O)n3-c3cccc(Cl)c3)cc(=O)n12 | 67.7% (active)
O=C(NNS(=O)(=O)Cc1ccccc1)c1ccc([N+](=O)[O-])cc1 | -11.2%
CC1CCCN(C(=O)Cn2c(=O)oc3ccccc32)C1 (stereo unspecified) | 1.13%

Structure (SMILES) | inhibition
O=C(NC(Nc1nc2ccc([N+](=O)[O-])cc2s1)(C(F)(F)F)C(F)(F)F)c1ccccc1 | 87.4% (active)
CCOc1ccc(NC(=O)c2ccc(NC(=O)CN3C(=O)C(=O)N(CC(C)C)C3=O)cc2)cc1 | -34.9%
O=C1C=C(c2cc(C(F)(F)F)cc(C(F)(F)F)c2)C[C@@H](c2ccc3c(c2)OCO3)C1 | 6.64%
CSc1ncccc1C(=O)Nc1ccc2c(c1)OCO2 | -2.99%
CNCC(O)CN1CCN(c2ccccc2OC)CC1 (stereo unspecified) | 2.51%
Cc1ccc(S(=O)(=O)N(C)C)cc1NC(=O)C1Cc2ccccc2CN1C(=O)c1ccco1 (stereo unspecified) | -7.42%
COc1ccc(CCNC(=O)CSc2nc3[nH]ncc3c(=O)n2-c2cccc(C(F)(F)F)c2)cc1OC | 0.76%
COc1cccc(-n2cc(C(=O)O)c3ccccc3c2=O)c1 | 59.2% (active)
COc1ccccc1N1CCN(Cc2cc(OC)c3c(c2)OCO3)CC1 | 60.1% (active)
CC(C)(C)c1ccc(C(=O)NCc2ccco2)cc1 | -4.01%
CCCCCN(C(=O)NC(=O)Nc1cccc(C)c1C)S(C)(=O)=O | -3.52%
Cc1ccsc1C(=O)OCC(=O)c1cc(C)n(CC2CCCO2)c1C (stereo unspecified) | 72.1% (active)
O=C(C1CCCO1)N1CCN(C(=S)NC2CC2)CC1 (stereo unspecified) | -11.3%
CCN(CC)CCCC(C)n1c2nc(=O)[nH]c(=O)c-2nc2cc(Cl)ccc21 (stereo unspecified) | 83.6% (active)
O=C(COC(=O)c1ccc(O)cc1O)c1ccc2c(c1)OCCO2 | -30.6%
O=C(Nc1ccccc1C(=O)NCCCn1ccnc1)c1ccc(Cl)cc1Cl | 19.3%
Nc1nc(SCC(=O)Nc2ccc(Cl)c([N+](=O)[O-])c2)n[nH]1 | -5.39%
NC(=O)NC(CC(=O)NNC(=O)c1ccccn1)c1ccc(Cl)cc1 (stereo unspecified) | 5.55%
CCOC(=O)C(CO)NC(=O)C1(NC(C)=O)CCCC1 (stereo unspecified) | -2.14%
CCCCC(=O)N1CC2(C)CN(C(=O)CCCC)CC(C)(C1)C2=O | -15.8%
Cc1onc(C(=O)NCc2ccc(F)cc2)c1[N+](=O)[O-] | 3.05%

Structure (SMILES) | inhibition
COc1ccc(C(=O)OCC(=O)c2cc(C)n(CC3CCCO3)c2C)cc1[N+](=O)[O-] (stereo unspecified) | -7.49%
CCN(CC(=O)Nc1ccccc1C(F)(F)F)C(=O)C1CCN(C(=O)Nc2ccccc2)CC1 | 7.33%
COc1cccc(/C=N/NC(=O)CNC(=O)c2ccc(S(=O)(=O)N3CCOCC3)cc2)c1OC | 3.3%
CCCCn1nc(C(=O)Nc2cccc(C(=O)NC3CC3)c2)c2ccccc2c1=O | -0.59%
Cc1ccc(S(=O)(=O)N2CCN(C(=O)c3ccc(-n4cncn4)c([N+](=O)[O-])c3)CC2)cc1 | 1.3%
CCS(=O)(=O)Nc1cc(C(=O)OC)ccc1C(=O)OC | -3.7%
C/C(N)=C(\C#N)C(=O)NCCc1ccccn1 | -1.25%
O=C(NCCCNC(=O)NC1CCCCC1)NC1CCCCC1 | 0.18%
CC(=O)OCC(COC(C)=O)OC(C)=O | -14.9%
COc1cccc(NC(=O)Cn2cnc3sc(C)c(S(=O)(=O)N4CCN(C)CC4)c3c2=O)c1 | -2.51%
CCN(CC)S(=O)(=O)c1ccc(N(C)Cc2cccc(OC)c2OC)nc1 | 1.8%
C=CCC1(CC=C)CCCN1C(=O)c1cc(COc2ccc(-n3cncn3)cc2)on1 | 77.8% (active)
CCOc1ccc(-n2c(O)c(/C=N/c3ccnn3Cc3ccncc3)c3ccccc3c2=O)cc1 | 62.7% (active)
Cc1ccc2c(=O)cc(C(=O)NCCc3ccc(S(N)(=O)=O)cc3)oc2c1C | -18.4%
Cc1ccc(-n2c(O)c(C=Nc3ccc(S(=O)(=O)Nc4ncccn4)cc3)c3ccccc3c2=O)cc1C | -0.18%
CN(CC(=O)Nc1cccc(F)c1)C(=O)C1=COCCO1 | -13.3%
CSc1ccccc1NC(=O)Cc1ccc(Br)cc1 | 1.53%
Cc1ccc(-c2nc(CSCC(=O)NC3CCN(Cc4ccccc4)CC3)c(C)o2)cc1 | 67.4% (active)
CN1CCN(c2cc(=O)n(-c3ccc(Cl)cc3)c(=O)[nH]2)CC1 | 7.35%
